Assay outcomes: PubChem BioAssay, National Center for Advancing Translational Sciences (NCATS)
ELG1 repair inh: inhibitors of ELG1-dependent DNA repair in HEK293T cells; Potency, µM (highest dose often 46.1 µM), inactives show at the top dose activity change, negative = inhibition, usual class: inhibitors; actives 2.3% (n = 330,000); HEK293T ELG1-luciferase reporter, luminescence, 16 h; DNA damage induced by 5-fluorouridine; AID 504467; further: potency means the concentration at half of the fitted maximal effect; on the % scale 0 is the no-effect control and ±100 the full control effect; nearly all actives have a fitted effect of over 55% in size
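Quantitative HTS, concentration-response format. 2,000 cells/well co-treated with 5-fluorouridine and compound, 16 hr in 5% CO2 at 37 °C; ONE-Glo luminescence read after 30 min.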
Giardia killer: kills Giardia lamblia. Giardia lamblia trophozoite viability. activity change, % at 7.66 µM, hits read low. actives 0.15% (n = 340,000). AID 540267; in the data active means activity change below about -80%; inconclusive means between about -30% and that limit;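 further: parasites exposed to compound for two days anaerobically before the ATP read; on the % scale 0 is the no-effect control and ±100 the full control effect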
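Giardia trophozoites, 100 cells per well, were exposed to compounds for 48 hrs at 37 deg C under anaerobic conditions; viability was then read as ATP content by bioluminescence after 15-30 min at room temperature.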
BRCA1 expr act: activators of BRCA1 expression. AID 624202. MCF7-BRCA1-FFLuc reporter, luminescence, 48 h; response scale: scaled: vehicle 0%, 10 µM genistein 100%. Potency, µM (doses to about 46.1 µM), without a hit: at the top dose activation, usual class: activators. actives 1.1% (n = 380,000); further: potency means the concentration at half of the fitted maximal effect; nearly all actives have a fitted effect of over 80% in size
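Compounds are tested at multiple concentrations on MCF7 BRCA1-luciferase reporter cells seeded at 2000 per well; after 48 h, a single luminescence end-point is taken and curves fitted to the normalized data.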
VP16 counter: counter-screen for ROR gamma inhibitors: Gal4-VP16 reporter. actives 3.5% (n = 310,000). AID 2546. Potency, µM (series often up to 53.6 µM), for the others: top-dose activity, negative = inhibition, hits mostly inhibitors. Drosophila S2 Gal4-VP16 UAS-luciferase, luminescence, 20 h;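 further: Gal4-VP16 expression switched on by copper sulfate through the metallothionein promoter; potency means the concentration at half of the fitted maximal effect; on the % scale 0 is the no-effect control and ±100 the full control effect; nearly all actives have a fitted effect of over 50% in size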
RORg inh: inhibitors of mouse ROR gamma transcriptional activity. Potency, µM (highest dose often 53.6 µM), inactives show top-dose activity change, negative = inhibition, hits mostly inhibitors. AID 2551. actives 5.4% (n = 310,000). Drosophila S2 Gal4-RORgamma UAS-luciferase reporter, 20 h. P51450; further: potency means the concentration at half of the fitted maximal effect; on the % scale 0 is the no-effect control and ±100 the full control effect; nearly all actives have a fitted effect of over 60% in size
Target sequence (P51450 whole entry, looked up, the tested form may be a part): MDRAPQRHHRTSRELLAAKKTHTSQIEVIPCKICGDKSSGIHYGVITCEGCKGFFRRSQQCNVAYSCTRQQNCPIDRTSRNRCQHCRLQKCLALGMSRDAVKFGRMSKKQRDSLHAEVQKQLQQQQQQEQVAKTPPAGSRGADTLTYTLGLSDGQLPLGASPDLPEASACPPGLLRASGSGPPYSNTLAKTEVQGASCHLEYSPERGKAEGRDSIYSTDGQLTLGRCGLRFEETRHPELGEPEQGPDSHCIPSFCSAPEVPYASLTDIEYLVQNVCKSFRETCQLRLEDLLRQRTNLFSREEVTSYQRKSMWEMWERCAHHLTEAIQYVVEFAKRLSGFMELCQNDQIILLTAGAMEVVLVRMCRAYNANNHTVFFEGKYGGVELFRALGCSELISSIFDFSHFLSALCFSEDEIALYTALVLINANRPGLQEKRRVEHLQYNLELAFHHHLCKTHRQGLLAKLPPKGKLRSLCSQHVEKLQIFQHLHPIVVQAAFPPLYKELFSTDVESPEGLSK
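Luminescence from a UAS-regulated Photinus luciferase reporter in stably transfected Drosophila Schneider cells is measured; decreased signal marks ROR gamma inhibition. Fusion expression is induced by 700 uM copper sulfate for 20 hr.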
p53 reactivator: restores transcriptional activity of mutant p53; H1299 p53-A138V BP100-luciferase reporter, luminescence, 24 h; Potency, µM (highest dose often 92.2 µM), without a hit: at the top dose activity change, positive = activation, most hits filed as activators; actives 0.063% (n = 320,000); AID 504706; further: potency means the concentration at half of the fitted maximal effect; % of control where 0% means no effect; nearly all actives have a fitted effect of over 45% in size
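H1299 (p53-null), stable ts p53-A138V + BP100-Luc; 1000 cells/well, Opti-MEM/10% FBS; cpd 4 pt, 1:5; 24 h, 37 deg C, 5% CO2; detection reagent 10 min RT; luminescence.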
* marks the source's active call; other numbers are inactive results; u = inconclusive; x = no result given; [ ] = another dose, or the depositor's remark. Compounds with a hit are over-represented: about 7.6% of the library has one in this group of screens. Unless noted, the call rests on the fitted dose curve; in most records, active means well fitted curve in the direction sought with a large enough effect; inconclusive means small, poorly fitted or top-dose-only effect, or another doubt; inactive means no such curve, though single readings can be large; an effect the other way counts as inactive or inconclusive.

SMILES | ELG1 repair inh | Giardia killer | BRCA1 expr act | VP16 counter | RORg inh | p53 reactivator
COc1ccc2nc(N3CCCCC3)c(C#N)cc2c1 | u | -8 | 11µM* | 4% | -28% | u
CN(C)NC(=S)Nc1ccc2nc(-c3ccccn3)c(-c3ccccn3)nc2c1 | 15% | -7 | 8% | 16µM* | 13µM* | -1%
CCN(CC)S(=O)(=O)c1ccc2oc(SCC(=O)Nc3cc(C)on3)nc2c1 | 10µM* | 4 | -72% | x | x | u
O=C(Nc1ccc2c(c1)oc1ccc(S(=O)(=O)N3CCCC3)cc12)C1CC1 | 16µM* | -1 | -38% | -5% | 12% | -2%
CC1CSc2ccccc2NC1=S (configuration not stated) | 1% | -3 | 3% | 7.9µM* | 7.1µM* | -14%
COc1ccc(NC(=O)c2nn(C)c(=O)c3ccccc23)cc1S(=O)(=O)Nc1ccccc1Cl | 4% | 21 | -36% | 15% | 6% | -1%
O=C(CN1CCCc2ccccc21)N/N=C/c1ccccc1O | u | 7 | -81% | 0.32µM* | 0.25µM* | 15%
Cc1ccsc1C(=O)OCc1cc(=O)n2ccsc2n1 | u | 3 | u | x | x | u
Cc1ccccc1NC(=O)/C(=C/c1ccccc1)c1ccccc1 | -13% | 1 | -27% | -6% | u | 0%
CC(=O)Nc1ccc(-c2csc(NNC(=O)c3ccc(C)cc3)n2)cc1 | -20% | -4 | -20% | 3%[10 µM] | -22% | 10%
CC(C)c1ccc2c(c1)CC[C@H]1[C@](C)(CN)CCC[C@]21C | x | u | -78% | u | 11µM* | x
COC(=O)c1ccc2nc(NC(=O)CCS(=O)(=O)c3ccccc3)sc2c1 | -10% | 3 | -47% | -17% | 0% | 7%
CN(C)c1ccc(C(=S)N2CCCCC2)cc1Br | -15% | 11 | 36% | -8% | 10µM* | -3%
CSc1nc(=S)cc(C)[nH]1 | 3% | 5 | -3% | -6% | u | 12%
Cn1c(=NC(=O)C2=NNC(=O)CC2)sc2ccccc21 | u | -2 | 77% | 6% | 10% | -2%
Cc1ccc(CCNC(=O)C2CCCN(S(=O)(=O)c3cnc[nH]3)C2)cc1 (configuration not stated) | 5% | 15 | 13% | 0% | 22% | -2%
NC(=S)N/N=C/c1ccc(-c2ccc(SC(F)F)cc2)o1 | u | 11 | -29% | 1.1µM* | 0.5µM* | 15%
CCN(CC)CCCNC(=S)N(Cc1cccs1)Cc1cc2cc3c(cc2[nH]c1=O)OCCO3 | 25% | 1 | -25% | -12% | -4% | u
Cc1nn(C)c(C(=O)NNC(=S)Nc2ccc(F)cc2)c1[N+](=O)[O-] | 7% | 7 | 1% | u | 7.9µM* | 8%
CCC(CC)C(=O)NCCNC(=O)C(CC)CC | -5% | 10 | 0% | -13% | -19% | -10%
Cc1ccc2c(Cl)c(C(=O)N/N=C/c3cccn3C)sc2c1 | u | -19 | 1% | 1.6µM* | 1.3µM* | u
Cc1sc2ncnc(N/N=C/c3ccc(O)cc3)c2c1C | u | -19 | -61% | 4.5µM* | 16µM* | 5%
COc1ccccc1N(Cc1ccccc1)S(=O)(=O)c1cccc(C(=O)Nc2cc(C)ccn2)c1 | u | -4 | -60% | 10µM* | 6.3µM* | 20%
O=C(/C=C/c1ccc(O)cc1)c1cccs1 | x | x | x | -3% | 14µM* | x
CCNC(=S)NNC(=O)c1csc2c1CCCC2 | -4% | 13 | 2% | -24% | 3.2µM* | -3%
SMILES | ELG1 repair inh | Giardia killer | BRCA1 expr act | VP16 counter | RORg inh | p53 reactivator
CN(C)S(=O)(=O)c1ccc(N2CCOCC2)nc1 | 13% | 0 | 0% | -7% | 10% | -17%
Cc1ccoc1C(=O)N1CCCC(CCC(=O)N2CCN(c3ccccn3)CC2)C1 (configuration not stated) | 21µM* | 13 | 0% | -20% | -3% | -1%
Cc1ccc2nc(NNC(=O)c3ccc4c(c3)OCCO4)sc2c1 | 12% | 2 | -7% | u | 4.5µM* | 5%
Cc1oc(-c2cc(F)ccc2F)nc1CN1CCN(c2ncnc3ccccc23)CC1 | u | 5 | -22% | u | u | 7%
Cc1ccc(C(=O)Nc2nc3ccccc3c(=O)s2)cc1 | u | 19 | 1% | u | 14µM* | u
CC(C)C(=O)Nc1cccc(-c2cnc3ccccc3n2)c1 | -1% | -4 | 11µM* | -21% | -18% | 6%
CCOc1ccc(CNc2nc3ccccc3n2C)cc1 | u | -1 | u | -6% | 33%[1.91 µM] | u
S=c1[nH]nc(Cn2cnc3ccccc32)n1-c1ccccc1Cl | 13% | 5 | -15% | -6% | 18% | 2%
O=S(=O)(CCN1CCCC1)NCCNS(=O)(=O)c1ccc(F)cc1Br | x | 34 | 42% | x | x | x
O=C(CSc1cccc2cccnc12)Nc1ccccc1F | 13% | 5 | -14% | u | u | 3%
Fc1ccccc1CN(CCN1CCOCC1)C(=S)Nc1ccccc1Cl | -10% | 7 | -44% | u | u | 3%
CCCCCCCCCCCC[n+]1ccc2ccccc2c1 | x | x | x | 5µM* | u | x
Cc1ccccc1Oc1ccc(Oc2ccccc2C)nn1 | u | -7 | 7.1µM* | 10% | 2% | 21%
CCN(C(=O)COC(=O)/C(=C/c1ccccc1)n1nnnc1C)C1CCCCC1 | u | -7 | -54% | x | x | -14%
Cc1ccc(C)c(-c2ccc(C(=O)O)o2)c1 | x | x | x | -2%[96.6 µM] | 13µM* | x
O=C(CCCc1ccncc1)c1ccccc1 | x | 8 | 4µM* | x | x | x
COCCN(Cc1cc2cc3c(cc2nc1Cl)OCO3)C(=O)Nc1ccc(OC)cc1 | -12% | -1 | 2% | -87% | 27%[10 µM] | 3%
CCOC(=O)N1CCN(C(=O)CSc2nc3c([nH]c4ccccc43)c(=O)n2CCOC)CC1 | 7.3µM* | -5 | -66% | -6% | -7% | -6%
Cc1ccc(NS(=O)(=O)c2cc(NC(=O)c3ccc4c(c3)NC(=O)CS4)ccc2Cl)c(C)c1 | 23µM* | -7 | -70% | 1% | u | -6%
CC(C)(C)C(=O)N1CCC[C@H]1C(O)(c1ccccc1)c1ccccc1 | -14% | -4 | 7% | 22µM* | u | -15%
CCOC(=O)C1CCN(C(=O)CCc2c(C)nc3ncnn3c2C)CC1 | 0% | 0 | 16% | -6% | -3% | 1%
C=CCOc1ccc2c(=O)n(C)c3ccccc3c2c1 | x | u | x | 2% | 8% | x
O=C1CN(C(=O)Cn2ncc(Cl)c(Cl)c2=O)c2ccccc2N1 | u | 3 | -96% | u | 11µM* | -12%
COc1ccc(NC(=O)c2ccccc2)c([N+](=O)[O-])c1 | u | 1 | 7.9µM* | 28% | u | 9%
Cc1cccc(C(=O)N2CCCCCC2)c1 | 3% | -3 | 0% | 2% | 0% | -2%
